# JMJD2E inh – blocks human JMJD2E demethylase activity; JMJD2E catalytic domain, FDH-coupled NADH fluorescence (FDH is formaldehyde dehydrogenase); 1.6% of 230,000 active; AID 2147; B2RXH2; Potency, µM (doses to about 57.1 µM), without a hit: at the top dose activity change, negative = inhibition, most hits filed as inhibitors;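 further: potency means the concentration at half of the fitted maximal effect; 0% = wells with enzyme and -100% = buffer wells without enzyme; nearly all actives have a fitted effect of over 50% in size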
# Target sequence (B2RXH2 1-337 limits assumed): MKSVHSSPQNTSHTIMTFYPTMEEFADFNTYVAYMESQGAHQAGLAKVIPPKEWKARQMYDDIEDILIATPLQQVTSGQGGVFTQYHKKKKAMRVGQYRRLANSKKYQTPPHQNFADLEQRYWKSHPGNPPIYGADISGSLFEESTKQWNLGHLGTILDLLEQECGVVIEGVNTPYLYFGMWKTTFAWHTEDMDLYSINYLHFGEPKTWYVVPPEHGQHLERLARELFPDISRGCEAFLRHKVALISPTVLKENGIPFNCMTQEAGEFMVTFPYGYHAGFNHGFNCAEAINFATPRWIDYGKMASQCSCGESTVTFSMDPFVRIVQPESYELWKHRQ
# HPGD inh – blocks human HPGD enzyme activity. P15428. purified HPGD, NADH fluorescence kinetic, PGE2 substrate. Potency, µM, for the others: at the top dose activity change, negative = inhibition, hits mostly inhibitors. 4.3% of 150,000 active. AID 894; further: potency means the concentration at half of the fitted maximal effect
# Target sequence (P15428 whole entry, looked up): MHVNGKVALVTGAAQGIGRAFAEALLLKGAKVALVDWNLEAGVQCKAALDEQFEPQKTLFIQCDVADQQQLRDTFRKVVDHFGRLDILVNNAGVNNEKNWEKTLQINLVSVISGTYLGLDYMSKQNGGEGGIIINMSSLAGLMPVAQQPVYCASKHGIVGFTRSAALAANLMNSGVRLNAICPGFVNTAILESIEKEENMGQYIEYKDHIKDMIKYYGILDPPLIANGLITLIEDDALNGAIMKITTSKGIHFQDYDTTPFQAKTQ
#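 20 nM HPGD preincubated 15 min at room temperature with compound in 50 mM Tris-HCl pH 8, 0.01% Tween 20. Started with 1 mM NAD+ and 30 uM prostaglandin E2; NADH fluorescence (360/450 nm) read 5 times over 30-s intervals, last minus first.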
# ALDH1A1 block – blocks purified human ALDH1A1 activity; P00352; Potency, µM (top dose mostly 75.3 µM), inactives show at the highest dose activity, negative = inhibition, actives largely listed as inhibitors; 7.3% of 220,000 active; Purified ALDH1A1, NADH fluorescence, propionaldehyde substrate;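 further: potency means the concentration at half of the fitted maximal effect; plate controls were no enzyme wells and a reference inhibitor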
# PNC inhibitor – perinucleolar compartment assembly inhibition. PC3M PTB-GFP, PNC prevalence imaging, 16 h; hits give low values. activity change (PNC), negative = inhibition, % at 10 µM. 3.1% of 140,000 active. AID 2417;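 active means readout at or below -70, meaning at least 70% loss of cells showing the perinucleolar compartment, a nuclear body marking cancer cells; inconclusive means readout between -30 and a set limit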;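 further: plate controls were DMSO wells for no effect and camptothecin positive control wells for full effect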
#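 PC3M cells stably expressing PTB-GFP, 750–1000 cells/well, treated 16 h at 37 °C with compound (23 nl of library stock), in duplicate. After paraformaldehyde fixation and Hoechst stain, imaged at 20x; PNC prevalence scored by image analysis.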
# * = called active by the depositor; u = inconclusive; x = no result shown; ! = a repeat was not active; [ ] = dose if it differs, or a comment. An excerpt weighted towards active compounds, which were near 11% of everything screened. Unless noted, the call rests on the fitted dose curve; in most records, active means well fitted inhibition curve with a large enough effect (not every such curve was filed as active); inconclusive means small, poorly fitted or top-dose-only effect, or another doubt; inactive means no such curve, though single readings can be large or run the other way. Unless noted, on the % scale 0 is the no-effect control and ±100 the full control effect.
SMILES,JMJD2E inh,HPGD inh,ALDH1A1 block,PNC inhibitor
Oc1ccc2c3c1O[C@H]1c4[nH]c5ccccc5c4C[C@]4(O)[C@H](C2)N(CC2CC2)CC[C@@]314,9%,-7%,-4%,x
Nn1cnnc1,x,-7%,12%,x
CCOC(=O)c1ccc(N2C(=O)CC(N3CCC(O)(c4ccc(Cl)cc4)CC3)C2=O)cc1 (stereo not drawn),8%,-12%,7.9µM*,21
c1ccc(CCN2CCOCC2)nc1,x,-2%,-6%[13.5 µM],x
COC(=O)C(O)(c1ccc(NC(=S)NC(=O)c2ccccc2)cc1)C(F)(F)F (stereo not drawn),10%,-6%,25µM*,-11
O=c1[nH]c(=O)n(Cc2ccc(F)cc2)c(O)c1C=NCCCN1CCOCC1,2%,-7%,3%,20
O=[N+]([O-])c1ccc(Cl)cc1,x,-4%,4%,x
N#Cc1c(/N=C/c2c(O)n(Cc3ccco3)c(=O)[nH]c2=O)sc2c1CCCC2,u,-23%,28µM*,54
O=C(c1cc(-c2cccnc2)nc2ccccc12)N1CCC2(CC1)OCCO2,5%,-8%,u,21
Oc1cccc2cccnc12,11µM*,-7%,5%,x
O=C(O)C(Oc1nc(=S)[nH]c(=S)[nH]1)(c1ccc(Cl)cc1)c1ccc(Cl)cc1,x,-6%,4%[13.5 µM],x
COc1cc(/C=C2\C(=O)NC(=O)N(c3ccccc3)C2=O)c([N+](=O)[O-])cc1OC,65%,x,u,x
O=C(c1sc2ccccc2c1Cl)N1CCC2(CC1)OCCO2,4%,14µM*,10µM*,5
O=NN(CCCl)C(=O)NCCCl,9%,-4%,3.2µM*!,x
Cc1ccc2c(c1)CC1(CN2C)C(=O)NC(=O)N(CCC2=CCCCC2)C1=O (stereo not drawn),-5%,x,3.5µM*,36
Cc1c(C=C2C(=O)NC(=O)NC2=O)c(=O)n(-c2ccccc2)n1C,0%,x,3%,x
C=CCc1cc(OC)c2c(c1OC)OCO2,2%,-11%,-4%,x
COc1cc2cc(c1Cl)N(C)C(=O)C[C@H](OC(=O)C(C)C)[C@]1(C)O[C@@H]1[C@@H](C)[C@H]1C[C@](O)(NC(=O)O1)[C@@H](OC)/C=C\C=C(\C)C2,x,-4%,0%[13.5 µM],x
Cc1cccc(N2C(=O)/C(=C/c3ccc(CN(CCC#N)S(C)(=O)=O)o3)C(=O)NC2=S)c1,-21%,22µM*,20µM*,48
COc1ccccc1CCNC1CCC(C(C)(C)C)CC1 (stereo not drawn),-7%,x,u,-112*
CCOc1cc(C=C2C(=O)NC(=O)NC2=O)ccc1OS(=O)(=O)c1ccccc1,u,13µM*,u,72
CN1CC[C@@]2(c3cccc(O)c3)Cc3nc4ccccc4cc3C[C@H]2C1,-2%,-8%,-2%,x
COc1cc2c(cc1OC)[C@@]13CCN4CC5=CCO[C@H](CC(=O)O)[C@@H]([C@H]1N2)[C@H]5C[C@H]43,x,-11%,17%[13.5 µM],x
O=[N+]([O-])c1cccc(CN2CCN(Cc3ccc(Cl)cc3)CC2)c1,28µM*,x,u,x
CCN1C[C@@]2(COC(=O)c3ccccc3N3C(=O)CC(C)C3=O)CC[C@H](OC)[C@]34C5C[C@@H]6[C@@H](OC)C[C@@](O)(C5[C@H]6OC)[C@@](O)(C13)[C@@H](OC)C24 (stereo partly drawn),20%,-4%,2%,x
SMILES,JMJD2E inh,HPGD inh,ALDH1A1 block,PNC inhibitor
CN(N=O)c1cc(O)ccc1O,0%,14µM*,20µM*,x
C[C@H](CC(C#N)(c1ccccc1)c1ccccc1)N1CCCCC1,x,-2%,11%[13.5 µM],x
COCCn1c(SCc2ccccc2Cl)nc2c1c(=O)[nH]c(=O)n2C,8%,u,14µM*,-9
CN(CCc1ccc(Cl)c(Cl)c1)[C@H]1CCCC[C@H]1N1CCCC1,-15%,-3%,25µM*,x
Cc1cccc(N2C(=O)NC(=O)/C(=C\c3cccn3-c3ccc(Cl)cc3)C2=O)c1,9%,u,-3%,82
O=C1NC(=O)N(Cc2ccccc2)C(=O)/C1=C/N1CCCc2ccccc21,u,-24%,8.9µM*,48
COC(=O)c1c(N)n(Cc2ccc(OC)cc2)c2nc3ccccc3nc12,u,u,u,-82*
C[C@]12CC[C@@H]3c4ccc(O)c(O)c4CC[C@H]3[C@@H]1CC[C@@H]2O,1.4µM*,x,x,x
Cc1cccc(-n2c(O)c(C=Nc3ccc(S(N)(=O)=O)cc3)c(=O)[nH]c2=O)c1,-11%,x,-4%,x
O=C(O)CNC(=O)[C@@H](CS)Cc1ccccc1,-3%[25.5 µM],7.9µM*,u,x
CCC(N)C(O)c1ccc(O)c(O)c1 (stereo not drawn),14µM*,-4%,-9%,x
Cc1nnc(SCc2nc3ccccc3c(=O)n2-c2ccccc2Cl)n1N,-10%,-1%,25µM*,u
CCOc1cc(C=C2C(=O)NC(=O)NC2=O)ccc1OCC(=O)N1CCOCC1,u,-18%,35µM*,-13
COc1cccc(CNC(=O)CSc2ccc(-c3ccco3)nn2)c1,u,x,13µM*,x
O=C(Nc1cccc(F)c1)N1CCCC2(CCN(C(=O)Oc3ccccc3)CC2)C1,x,-15%,-1%,x
COc1ccc(C[C@@H](N)c2ccc(OC)cc2)cc1,x,2%,9%[13.5 µM],x
CCCCCCCCCOc1ccc2[nH]cc(CCN)c2c1,25µM*!,-4%,1%,x
CCCCNC(=O)/C(C#N)=c1\s/c(=C\c2ccccc2OC(F)F)c(=O)n1CCCOC,-9%,-23%,u,38
O=C1NC(=O)N(c2ccccc2)C(=O)/C1=C/C=C/c1ccco1,-12%,x,x,x
CN1CC[C@@]2(C)c3cc(O)ccc3N(C)[C@@H]12,6.3µM*,11%,-4%,x
COC(=O)C1CN(C#N)N(c2ccc(Cl)cc2)C12c1ccccc1-c1ccccc12 (stereo not drawn),1%,14µM*,-6%,u
COC(=O)[C@H]1[C@H](c2ccccc2)C(=O)[C@@]2(O)c3ccccc3O[C@@]12c1ccccc1,x,x,1%[13.5 µM],x
CC(=O)N(O)[C@@H]1c2cc(C#N)ccc2OC(C)(C)[C@H]1O,u,-13%,4%,x
COc1cc(/C=C2/C(=O)N(c3ccccc3)N=C2C)ccc1OS(=O)(=O)c1ccccc1,0%,20µM*,u,u
CCOC(=O)c1c(N)n(Cc2ccc(OC)cc2)c2nc3ccccc3nc12,u,u,u,9
SMILES,JMJD2E inh,HPGD inh,ALDH1A1 block,PNC inhibitor
O=C(c1cc(-c2cccnc2)nc2ccc(Cl)cc12)N1CCC2(CC1)OCCO2,1%,-9%,7.1µM*,8
[O-][Cl+2]([O-])O,x,-7%,u,x
COc1ccc2c(c1)CC1(CN2C)C(=O)NC(=O)N(c2ccc(C)cc2)C1=O (stereo not drawn),u,-18%,u,-22
NC(N)=Nc1ccc2[nH]c3c(c2c1)C[C@]1(O)[C@@H]2Cc4ccc(O)c5c4[C@]1(CCN2CC1CC1)[C@@H]3O5,u,-14%,25µM*,x
C=C1CCC(O)C/C1=C\C=C1/CCCC2(C)C1CCC2C(C)CCCC(C)C (stereo not drawn),-12%,-5%,u,x
CN1/C(=C\C=Nc2ccccc2)C(C)(C)c2ccccc21,u,x,1%,13
